This is one part of a sample in which hits are shown more often than they occur.
mcGAS RapidFire: blocks mouse cGAS cGAMP production; inhibition, % at 12.5 µM; Q8C6L5; hit rate 0.18% among 130,000; AID 1259397; recombinant mouse cGAS, cGAMP by RapidFire MS;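 active = inhibition of cGAS enzyme activity at or above 60%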;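 note: enzyme stimulated by 45 bp dsDNA with ATP and GTP substrates; cGAMP share of summed cGAMP plus half ATP and half GTP signals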
Target sequence (Q8C6L5 whole entry, looked up): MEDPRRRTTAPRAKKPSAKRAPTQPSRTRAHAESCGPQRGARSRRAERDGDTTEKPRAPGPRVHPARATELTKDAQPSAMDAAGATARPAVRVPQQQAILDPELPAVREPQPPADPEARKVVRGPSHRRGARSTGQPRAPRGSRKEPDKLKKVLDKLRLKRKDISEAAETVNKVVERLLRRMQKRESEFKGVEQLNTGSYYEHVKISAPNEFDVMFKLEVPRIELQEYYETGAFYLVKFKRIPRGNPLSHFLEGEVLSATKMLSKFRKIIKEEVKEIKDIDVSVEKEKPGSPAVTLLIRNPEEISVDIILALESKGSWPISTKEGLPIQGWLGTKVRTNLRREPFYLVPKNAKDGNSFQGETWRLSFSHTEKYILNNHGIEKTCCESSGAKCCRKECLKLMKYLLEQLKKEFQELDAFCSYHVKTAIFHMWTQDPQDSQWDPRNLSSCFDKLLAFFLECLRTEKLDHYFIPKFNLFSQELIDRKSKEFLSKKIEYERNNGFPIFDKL
Numbers stand for hits.

`Cc1cc(Oc2ccc(-c3ccccc3)cc2)nc(N)n1` gave mcGAS RapidFire inactive.
`O=S(=O)(c1ccccc1O)C(F)(F)F` gave mcGAS RapidFire inactive.
`O=C(Cn1cnnn1)Nc1nc(-c2cccc3ccccc23)cs1` gave mcGAS RapidFire inactive.
For CSc1ccc(C2NC(C(=O)O)CS2)cc1 (stereo unspecified) the results were mcGAS RapidFire inactive.
COc1ccc(OCCCCOc2ccc(Br)cc2)cc1 was read as mcGAS RapidFire inactive.
S=C(NCc1ccco1)NC1CCSc2ccccc21 (stereo unspecified) was read as mcGAS RapidFire inactive.
`COC(=O)Cn1c(=NC(=O)CCc2ccccc2)sc2cc(F)ccc21` gave mcGAS RapidFire inactive.
`CC(C)c1cc(-c2nn3c(C(C)(C)C)nnc3s2)n[nH]1` gave mcGAS RapidFire 75.4.
Screening COc1cccc(-c2nc(-c3c[nH]c4ccccc34)cs2)c1OC returned mcGAS RapidFire inactive.
Screening COC(=O)c1c(N)sc2c1CCC2 returned mcGAS RapidFire inactive.
Cc1nc(CCC(=O)OC2CCC2)oc1-c1ccc(Br)cc1 was read as mcGAS RapidFire inactive.
`Cc1cc(N2C(=O)c3oc4ccc(F)cc4c(=O)c3C2c2cccc([N+](=O)[O-])c2)no1` (stereo unspecified) gave mcGAS RapidFire inactive.
`CNC(=O)c1ccc(S(=O)(=O)N2c3ccccc3CC2C)cc1` (stereo unspecified) gave mcGAS RapidFire inactive.
Screening O=C(Nc1nncs1)c1cnn(Cc2ccccc2Cl)c1 returned mcGAS RapidFire inactive.
`CCCC(C)NC(=O)CCc1ccc(S(=O)(=O)NCc2ccccc2)cc1` (stereo unspecified) gave mcGAS RapidFire inactive.
Screening O=C(NCCCc1cccc(F)c1)NC1CCCC1CO (stereo unspecified) returned mcGAS RapidFire inactive.
Screening COC(=O)CSC1=NS(=O)(=O)c2ccccc2N1 returned mcGAS RapidFire inactive.
Screening CC(C(=O)Nc1ccc(Cl)cn1)N(C)Cc1ccsc1 (stereo unspecified) returned mcGAS RapidFire 83.
O=C(CSc1nnc(-c2ccccc2)n1-c1ccccc1)N/N=C\c1ccc(Cl)cc1 was read as mcGAS RapidFire inactive.
Screening O=C(CCCS(=O)(=O)c1ccc(F)cc1)Nc1ncnc2sccc12 returned mcGAS RapidFire inactive.
`Cc1[nH]n(-c2nc3ccccc3[nH]2)c(=O)c1C1OC(=O)c2ccccc21` (stereo unspecified) gave mcGAS RapidFire 99.
`c1cn(CC2CCCN(Cc3cc4n(n3)CCNC4)C2)cn1` (stereo unspecified) gave mcGAS RapidFire inactive.
Screening Cc1cc(CS(=O)(=O)N2CCOC3CCCCC32)on1 (stereo unspecified) returned mcGAS RapidFire inactive.
O=C(C1CCC1)N1CCN(c2cnn(-c3ccccc3)c(=O)c2Cl)CC1 was read as mcGAS RapidFire inactive.
`O=C(Nc1nncs1)c1cn(-c2ccccc2Br)nn1` gave mcGAS RapidFire 71.
Cc1cc(O)c(C2=Nc3cc(C(F)(F)F)ccc3SC(c3ccc(O)c([N+](=O)[O-])c3)C2)c(=O)o1 (stereo unspecified) was read as mcGAS RapidFire 66.6.
Screening O=C(O)c1ccc2c(c1)C(=O)N(Nc1ccccc1[N+](=O)[O-])C2=O returned mcGAS RapidFire inactive.
For COc1ccc(CN(C)Cc2nnc(C(C)C)o2)cc1OC(F)F the results were mcGAS RapidFire 81.
Cc1cc(-c2ccc(NN=C3C=Cc4c(S(=O)(=O)O)cc(S(=O)(=O)O)c(N)c4C3=O)c(C)c2)ccc1NN=C1C=Cc2c(S(=O)(=O)O)cc(S(=O)(=O)O)c(N)c2C1=O was read as mcGAS RapidFire 95.5.
COc1cc(C)ccc1OCc1nc(C(=O)N(C)CC2Cc3ccccc3O2)co1 (stereo unspecified) was read as mcGAS RapidFire inactive.
`CC(=O)Nc1cc(C(=O)Nc2n[nH]c(C)n2)cc(C(F)(F)F)c1` gave mcGAS RapidFire inactive.
COCCNc1ncc2c(n1)c(=O)c(C#N)c1[nH]c3ccc(Br)cc3c(=O)n12 was read as mcGAS RapidFire inactive.
Cc1ccccc1-n1nc(C)c(CNC(=O)C2(c3ccccc3)CCCCC2)c1C was read as mcGAS RapidFire inactive.
`CCCc1onc(C)c1C(=O)NS(=O)(=O)c1ccc(C)s1` gave mcGAS RapidFire inactive.
Screening O=C1NC(=S)SC1=Cc1cccnc1 returned mcGAS RapidFire inactive.
CC(C)CN(CC(C)C)C(=O)CN1C(=O)NC2(CCC(C)CC2)C1=O (stereo unspecified) was read as mcGAS RapidFire inactive.
For O=C(O)C1CSC(c2cc(Br)ccc2O)N1 (stereo unspecified) the results were mcGAS RapidFire inactive.
`Cc1ccc2c(N)cccc2n1` gave mcGAS RapidFire inactive.
For Cc1c(C(=O)N(C)Cc2ccc(F)cc2)sc(=O)n1Cc1cccc(F)c1 the results were mcGAS RapidFire inactive.
`CCN(CC)C(=O)Cn1cc(C(=O)N2CCC(c3cccc(Cl)c3)C2)nn1` (stereo unspecified) gave mcGAS RapidFire inactive.
C=CCN=Cc1ccc2oc(C(=O)OCC)c(C)c2c1Cl was read as mcGAS RapidFire inactive.

Screens deposited in PubChem by Fisher Drug Discovery Resource Center.
